Results filed as inconclusive are left out. Calls of active or inactive are those of the source. Rule for the calls: active = hit-call score of the fitted dose curve at least 0.9, where 1 is the maximum; inconclusive = response in the unintended direction; inactive = score below 0.9.
assay: CCTE_Harrill_HTTr_CellCount_MCF7: CCTE's Cell Proliferation Assessment for the High-Throughput Transcriptomics (HTTr) Platform, Harrill Lab (AID 2284012);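 note: intended direction is loss of nuclei count meaning fewer cells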
Method in brief: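 Cell count from high-content imaging of Hoechst-labeled nuclei serves as viability/growth readout. Chemicals were applied to MCF-7 cells in eight concentrations for six hours, with fitting in both directions relative to DMSO.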

Compound	outcome
Brc1cc(Br)cc(Br)c1	inactive
c1ccc(Cc2ccccc2)cc1	inactive
CC(=O)C1=C(C)[C@@H]2C[C@@]3(C1)[C@H](C)CC[C@H]3C2(C)C	inactive
O=C(O)C1=NN(c2ccc(S(=O)(=O)O)cc2)C(=O)C1	inactive
O=C1CCCCCCCCCCCC(=O)OCCO1	inactive
CC(C)Cc1ccccc1	inactive
O=c1cc(-c2ccc(O)cc2)oc2cc(O)cc(O)c12	inactive
CC(=O)OC/C=C(C)/C=C/C=C(C)/C=C/C1=C(C)CCCC1(C)C	inactive
COc1ccc(C(C)=O)cc1	inactive
CC(=O)CC(=O)N(C)C	inactive
NC(=O)c1c(Cl)cccc1Cl	inactive
Cc1cc(O)c2c(c1)C(=O)c1cc(O)cc(O)c1C2=O	inactive
CCCc1ccc(O)cc1	inactive
FC(F)(F)c1ccc(Cl)c(Cl)c1	inactive
CC1=CCC(C(C)(C)O)CC1 (stereo not drawn)	inactive
O=C1OC2(c3ccc(O)cc3Oc3cc(O)ccc32)c2ccccc21	inactive
Cc1cccc(C)c1	inactive
OC[C@H]1O[C@@H](O[C@H]2[C@H](O)[C@@H](O)[C@H](O)O[C@@H]2CO)[C@H](O)[C@@H](O)[C@H]1O	inactive

Reference: PubChem BioAssay (EPA / NIEHS)
